The source made the active and inactive calls. Rule for the calls: active = hit-call score of the fitted dose curve at least 0.9, where 1 is the maximum; inactive = score below 0.9.
Read-out: Monokine induced gamma interferon (MIG), CXCL9 (gene 4283)
Assay: BSK_3C_MIG: BioMAP Diversity Plus: 3C Assay for Monokine induced gamma interferon (MIG) Biomarker Activity (AID 2283021);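 for AC50: MIG protein level measured by immunoassay in the treated endothelial cultures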
Conditions: primary human endothelial cells (HUVEC); actives raise or lower the signal
In short: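 ELISA measurement of MIG in human umbilical vein endothelial cells 24 h after treatment. Cytotoxicity tracked by SRB staining in parallel cultures; gain or loss of signal fitted relative to DMSO.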

| Structure (SMILES) | AC50 | outcome |
| --- | --- | --- |
| NC(=O)c1nc(-c2cccc(-c3cc(F)ccc3OCC(F)(F)C(F)(F)F)c2)n[nH]1 | 41.4 µM (active) |  |
| O=C(Nc1ccc(Cl)cc1)Nc1ccc(Cl)c(Cl)c1 |  | inactive |
| CCCCCCCCCCCC[N+](C)(C)C | 29.4 µM (active) |  |
| CC[C@H](NC(=O)c1cc(F)ccc1NS(=O)(=O)c1cccc2cccnc12)c1ccccc1 |  | inactive |
| O=C=NCCCCCCN=C=O |  | inactive |
| CN(C)C(=O)C1(N2CCCCC2)CCN(CC[C@@]2(c3ccc(Cl)c(Cl)c3)CN(C(=O)c3ccccc3)CCO2)CC1 | 34.7 µM (active) |  |
| CCCCOC(=O)CC(CC(=O)OCCCC)(OC(C)=O)C(=O)OCCCC |  | inactive |
| Clc1ccccc1C(c1ccccc1)(c1ccccc1)n1ccnc1 | 34.5 µM (active) |  |
| Cc1occc1C(=O)Nc1ccc(C(=O)N2CCC(F)(F)/C(=C\C(=O)N3CCC(N4CCCCC4)CC3)c3ccccc32)cc1 |  | inactive |
| Cc1cn([C@H]2C[C@H](N=[N+]=[N-])[C@@H](CO)O2)c(=O)[nH]c1=O |  | inactive |
| Oc1ccc2ccccc2c1 |  | inactive |
| COc1ccc2cc(S(=O)(=O)N[C@H](CC(=O)N[C@H](Cc3ccc(CN4[C@H](C)CCC[C@@H]4C)cc3)C(=O)N(C)C(C)C)c3ccc4c(c3)OCO4)ccc2c1 |  | inactive |
| CCCCCCCCCC(=O)O |  | inactive |
| CC(C)(C)c1csc(-c2cc3cc(OCc4ccccc4CC(=O)O)ccc3o2)n1 | 32 µM (active) |  |
| CC(C)(C)c1cc(/C=C2\SC(N)=NC2=O)cc(C(C)(C)C)c1O | 37.1 µM (active) |  |
| CCOC(=O)O[C@H](C)OC(=O)c1ccc2c(c1)cc(C(=O)NC1CCN(C(C)C)CC1)n2Cc1cc(-c2ccc(Cl)s2)on1 | 8.78 µM (active) |  |

Source: PubChem BioAssay (EPA / NIEHS)
